Laboratory results published in PubChem BioAssay AID1159580 (chemical genetic matrix, 2015).
Screen size: about 5,500 compounds; about 2,000 (36%) were called active. Another 18% or so got no clear call; they are omitted. No stated cut-off is given here; in the data, active means normalized growth mostly below about 0.91 (no sharp cut-off); inconclusive means no clear call, values can overlap the other calls; inactive means mostly above about 0.92. The list shows a part of the results.

Assay: chemical genetic growth profiling, strain panel (AID 1159580);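 further: tested at 20 µM; growth read once vehicle control cultures reached saturation at 30 °C; 1 = growth at the plate median or of vehicle wells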
Details: growth OD

Measured: normalized growth

CC(C)(Oc1ccc(CCNC(=O)c2ccc(Cl)cc2)cc1)C(=O)O
inactive: S. cerevisiae deletion strains, locus YJR075W, strain HOC1, stronger effect = lower value 1.02 | S. cerevisiae deletion strains, locus YKL009W, strain mrt4, stronger effect = lower value 1.02 | S. cerevisiae deletion strains, locus YKL068W, stronger effect = lower value 1.01 | S. cerevisiae deletion strains, locus YKL085W, strain MDH1 (second series), stronger effect = lower value 1.03 | S. cerevisiae deletion strains, locus YKL085W, strain MDH1, stronger effect = lower value 1.03 | S. cerevisiae deletion strains, locus YKL160W, strain elf1, stronger effect = lower value 0.961 | S. cerevisiae deletion strains, locus YKL190W, strain CNB1, stronger effect = lower value 1.01 | S. cerevisiae deletion strains, locus YKR001C, strain vps1, stronger effect = lower value 1.02 | S. cerevisiae deletion strains, locus YKR026C, strain gcn3, stronger effect = lower value 0.991 | S. cerevisiae deletion strains, locus YKR091W, strain srl3, stronger effect = lower value 0.996 | S. cerevisiae deletion strains, locus YLL001W, strain dnm1, stronger effect = lower value 0.975 | S. cerevisiae deletion strains, locus YLL026W, stronger effect = lower value 0.995 | S. cerevisiae deletion strains, locus YLL041C, strain sdh2, stronger effect = lower value 0.98 | S. cerevisiae deletion strains, locus YLR027C, strain aat2, stronger effect = lower value 0.977 | S. cerevisiae deletion strains, locus YLR039C, strain RIC1, stronger effect = lower value 1.03 | S. cerevisiae deletion strains, locus YLR058C, strain SHM2, stronger effect = lower value 1.01 | S. cerevisiae deletion strains, locus YLR102C, strain apc9, stronger effect = lower value 1.01 | S. cerevisiae deletion strains, locus YLR113W, strain HOG1, stronger effect = lower value 0.943 | S. cerevisiae deletion strains, locus YLR221C, strain rsa3, stronger effect = lower value 0.997 | S. cerevisiae deletion strains, locus YLR258W, strain gsy2, stronger effect = lower value 0.972 | S. cerevisiae deletion strains, locus YLR262C, strain YPT6 (second series), stronger effect = lower value 1.01 | S. cerevisiae deletion strains, locus YLR262C, strain YPT6, stronger effect = lower value 1.02 | S. cerevisiae deletion strains, locus YLR268W, strain sec22, stronger effect = lower value 1.01 | S. cerevisiae deletion strains, locus YLR320W, strain mms22, stronger effect = lower value 0.978 | S. cerevisiae deletion strains, locus YLR330W, strain CHS5, stronger effect = lower value 1.01 | S. cerevisiae deletion strains, locus YLR342W, strain FKS1 (second series), stronger effect = lower value 1.05 | S. cerevisiae deletion strains, locus YLR342W, strain FKS1, stronger effect = lower value 0.978 | S. cerevisiae deletion strains, locus YLR357W, strain rsc2, stronger effect = lower value 0.951 | S. cerevisiae deletion strains, locus YLR370C, strain arc18, stronger effect = lower value 0.983 | S. cerevisiae deletion strains, locus YLR371W, strain rom2, stronger effect = lower value 1.02 | S. cerevisiae deletion strains, locus YLR384C, strain iki3, stronger effect = lower value 0.972 | S. cerevisiae deletion strains, locus YLR418C, strain cdc73, stronger effect = lower value 1.06 | S. cerevisiae deletion strains, locus YML016C, strain PPZ1, stronger effect = lower value 1.02 | S. cerevisiae deletion strains, locus YML032C, strain rad52, stronger effect = lower value 1.01 | S. cerevisiae deletion strains, locus YML120C, strain ndi1, stronger effect = lower value 1.03 | S. cerevisiae deletion strains, locus YML124C, strain tub3, stronger effect = lower value 1.01 | S. cerevisiae deletion strains, locus YMR058W, strain fet3, stronger effect = lower value 0.995 | S. cerevisiae deletion strains, locus YMR078C, strain ctf18, stronger effect = lower value 1.01 | S. cerevisiae deletion strains, locus YMR125W, strain sto1, stronger effect = lower value 0.986 | S. cerevisiae deletion strains, locus YMR129W, stronger effect = lower value 0.982 | S. cerevisiae deletion strains, locus YMR205C, strain PFK2, stronger effect = lower value 0.977 | S. cerevisiae deletion strains, locus YMR223W, strain ubp8, stronger effect = lower value 1.01 | S. cerevisiae deletion strains, locus YMR231W, strain pep5, stronger effect = lower value 0.994 | S. cerevisiae deletion strains, locus YMR307W, strain GAS1, stronger effect = lower value 1.04 | S. cerevisiae deletion strains, locus YNL067W, strain RPL9B, stronger effect = lower value 1.01 | S. cerevisiae deletion strains, locus YNL071W, strain lat1, stronger effect = lower value 0.994 | S. cerevisiae deletion strains, locus YNL128W, strain TEP1, stronger effect = lower value 1.04 | S. cerevisiae deletion strains, locus YNL153C, strain GIM3, stronger effect = lower value 1.02 | S. cerevisiae deletion strains, locus YNL183C, strain NPR1, stronger effect = lower value 0.937 | S. cerevisiae deletion strains, locus YNL209W, strain ssb2, stronger effect = lower value 0.98 | S. cerevisiae deletion strains, locus YNL233W, strain BNI4, stronger effect = lower value 1.01 | S. cerevisiae deletion strains, locus YNL248C, strain rpa49, stronger effect = lower value 0.986 | S. cerevisiae deletion strains, locus YNL250W, strain rad50, stronger effect = lower value 1.02 | S. cerevisiae deletion strains, locus YNL271C, strain bni1, stronger effect = lower value 1.02 | S. cerevisiae deletion strains, locus YNL298W, strain CLA4, stronger effect = lower value 1.02 | S. cerevisiae deletion strains, locus YNL307C, strain MCK1, stronger effect = lower value 1.03 | S. cerevisiae deletion strains, locus YNL322C, strain KRE1 (second series), stronger effect = lower value 0.978 | S. cerevisiae deletion strains, locus YNL322C, strain KRE1, stronger effect = lower value 1.01 | S. cerevisiae deletion strains, locus YNR049C, strain mso1, stronger effect = lower value 0.971 | S. cerevisiae deletion strains, locus YNR052C, strain pop2, stronger effect = lower value 1.01 | S. cerevisiae deletion strains, locus YOL006C, strain TOP1, stronger effect = lower value 1.04 | S. cerevisiae deletion strains, locus YOL012C, strain htz1 0.932 | S. cerevisiae deletion strains, locus YOL147C, strain pex11, stronger effect = lower value 1.01 | S. cerevisiae deletion strains, locus YOR001W, strain rrp6, stronger effect = lower value 1.01 | S. cerevisiae deletion strains, locus YOR061W, strain CKA2, stronger effect = lower value 1.02 | S. cerevisiae deletion strains, locus YOR069W, strain VPS5, stronger effect = lower value 1.01 | S. cerevisiae deletion strains, locus YOR070C, strain gyp1, stronger effect = lower value 0.993 | S. cerevisiae deletion strains, locus YOR080W, strain dia2, stronger effect = lower value 0.983 | S. cerevisiae deletion strains, locus YOR083W, strain WHI5, stronger effect = lower value 0.922 | S. cerevisiae deletion strains, locus YOR106W, strain vam3, stronger effect = lower value 0.982 | S. cerevisiae deletion strains, locus YOR136W, strain idh2, stronger effect = lower value 1.02 | S. cerevisiae deletion strains, locus YOR144C, strain elg1, stronger effect = lower value 1.02 | S. cerevisiae deletion strains, locus YOR184W, strain ser1, stronger effect = lower value 1.06 | S. cerevisiae deletion strains, locus YOR231W, strain MKK1, stronger effect = lower value 0.988 | S. cerevisiae deletion strains, locus YOR265W, strain rbl2, stronger effect = lower value 0.983 | S. cerevisiae deletion strains, locus YOR270C, strain vph1, stronger effect = lower value 1.03 | S. cerevisiae deletion strains, locus YOR290C, strain snf2, stronger effect = lower value 0.977 | S. cerevisiae deletion strains, locus YOR316C, strain cot1, stronger effect = lower value 1.03 | S. cerevisiae deletion strains, locus YPL051W, strain arl3, stronger effect = lower value 0.984 | S. cerevisiae deletion strains, locus YPL055C, strain LGE1, stronger effect = lower value 1 | S. cerevisiae deletion strains, locus YPL078C, strain atp4, stronger effect = lower value 0.971 | S. cerevisiae deletion strains, locus YPL106C, strain sse1, stronger effect = lower value 0.934 | S. cerevisiae deletion strains, locus YPL240C, strain hsp82, stronger effect = lower value 0.989 | S. cerevisiae deletion strains, locus YPL256C, strain CLN2, stronger effect = lower value 1 | S. cerevisiae deletion strains, locus YPR119W, strain clb2, stronger effect = lower value 1.01 | S. cerevisiae deletion strains, locus YPR141C, strain kar3, stronger effect = lower value 1.01 | S. cerevisiae deletion strains, locus YPR163C, strain tif3, stronger effect = lower value 1.02 | S. cerevisiae deletion strains, locus YPR167C, strain met16, stronger effect = lower value 1.03 | S. cerevisiae deletion strains, strain wtn01, stronger effect = lower value 1.02 | S. cerevisiae strains, strain wild type, stronger effect = lower value 1.02
